Drawing on PubChem BioAssay AID588852 (The Scripps Research Institute Molecular Screening Center, 2011), this text covers inhibition for 54 compounds.

By inhibition is commonly meant the drop in the measured response relative to a control, in per cent.

Molecules are shown by their SMILES. The whole screen tested about 360,000 compounds, of which about 4,600 (1.3%) were called active.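 Rule for the calls: active = percent inhibition above its own plate's cutoff, namely the mean of that plate's compound wells plus 3 SD; inactive = the rest.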 The sample as a whole holds a higher share of actives than the screen did.

For the test, the target named is Muscarinic acetylcholine receptor M1 (Homo sapiens) (UniProt P11229). In words: human M1 muscarinic receptor antagonists, primary screen, CHO-K1 cells, Fluo-8 calcium fluorescence, 1536-well (AID 588852).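 Note: peak over basal fluorescence ratio during 140 s after agonist addition; 0% = ACh EC80 plus DMSO and 100% = DMSO alone without agonist.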 The note with it: CHO-K1 hM1, Fluo-8 calcium fluorescence, ACh EC80 antagonist; at 3 µM; hits give high values.
Sequence of Muscarinic acetylcholine receptor M1 (Homo sapiens) (P11229 whole entry, looked up): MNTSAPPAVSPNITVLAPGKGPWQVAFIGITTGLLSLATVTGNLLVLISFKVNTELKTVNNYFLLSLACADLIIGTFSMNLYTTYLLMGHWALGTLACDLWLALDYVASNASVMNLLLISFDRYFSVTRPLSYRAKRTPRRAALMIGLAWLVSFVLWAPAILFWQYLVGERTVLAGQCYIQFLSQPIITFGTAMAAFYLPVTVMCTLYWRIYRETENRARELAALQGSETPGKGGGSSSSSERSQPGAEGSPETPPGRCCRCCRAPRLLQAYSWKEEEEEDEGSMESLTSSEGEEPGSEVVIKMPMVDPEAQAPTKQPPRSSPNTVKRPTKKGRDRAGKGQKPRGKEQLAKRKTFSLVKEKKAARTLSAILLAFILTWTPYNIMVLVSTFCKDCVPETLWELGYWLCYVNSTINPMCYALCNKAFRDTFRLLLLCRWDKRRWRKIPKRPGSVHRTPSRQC
On to `COc1ccc(CN(C)C(=O)Cc2ccsc2)c(OC)c1OC`, for which the inhibition is -4.83% (inactive). With `COc1ccc(Cc2nc3ccc(C(=O)N4CCC(N(C)C)C4)cc3o2)cc1` (centres undefined) the figure was 3.18% (inactive); with `Cn1nnnc1SCC(=O)N1CCN(C(c2ccccc2)c2ccccc2)CC1`, -2.38% (inactive); with `O=C(CN1CCCCC1)N1c2ccccc2Sc2ccc(C(F)(F)F)cc21`, 96.8% (active). With `CN(Cc1cnccn1)C(=O)c1cc(COc2cccc(C(F)(F)F)c2)on1` the figure was -11.2% (inactive). The figure for `CC(=O)NC(CC(=O)Nc1cccc(S(=O)(=O)N2CCCC2)c1)c1ccccc1` (centres undefined) is 3.34% (inactive).

Regarding `COCCNc1nc(Nc2ccccc2Cl)c2sc(-c3ccccc3)cc2n1`, the inhibition is -5.82% (inactive).

Take `Cc1ccc(NC(=O)CN2CCc3ccccc3C2)cc1C`: the inhibition is -11% (inactive). As for `COc1ccc(OC)c(C(=O)NC2CCCc3c2cnn3-c2cc(C)cc(C)c2)c1` (centres undefined), the inhibition was -5.27% (inactive).

With `Cc1cn([C@H]2C[C@H](O)[C@@H](/C=C/C(=O)NCCCc3ccccc3)O2)c(=O)[nH]c1=O`, the inhibition was -25.2% (inactive). With `OC[C@@H]1CN(Cc2ccc(F)cc2)C[C@H](n2cnc3c(NC4CCCC4)ncnc32)O1` the figure was -0.24% (inactive); with `Cn1ccnc1SCC(=O)Nc1ccc2c(c1)OCCO2`, -13.9% (inactive); with `COc1ccc(C(=O)NC2CC(C)(C)Cc3c2cnn3-c2ccccc2C)o1` (centres undefined), 0.26% (inactive). The figure for `O=C(Nn1cnnc1)c1cc(Cl)ccc1Cl` is -9.41% (inactive). `c1ccc2c(c1)OCC(CNc1ncnc3nc[nH]c13)O2` (centres undefined): the inhibition is 101% (active). With `O=C(NC1CCCCC1)c1ccc2c(=O)n(CC3CCCO3)c(=O)[nH]c2c1` (centres undefined) the figure was -13.8% (inactive); with `CCOC(=O)c1cccc(NC(=O)CN2C(=O)C3CC=CCC3C2=O)c1` (centres undefined), -6.58% (inactive); with `COc1ccc(/C=C/C(=O)c2c(O)cc(OC)cc2OC)cc1`, 4.93% (inactive). Turning to `NC(=O)c1ccc(NC(=O)COC(=O)C(Cc2ccccc2)NC(=O)c2ccccc2)cc1` (centres undefined), the inhibition was 0.83% (inactive). Consider `CCOC(=O)N1CCN(S(=O)(=O)c2ccc(C(=O)Nc3ccc(F)cc3F)cc2)CC1`, for which the inhibition is 5.69% (inactive). For `COCC(C)NCc1cc(Br)ccc1OC` (centres undefined), the inhibition is -2.87% (inactive). As for `COc1ccc(CN(C)C(=O)Cc2c[nH]c3ccccc23)c(OC)c1OC`, the inhibition was -18.1% (inactive). For the compound `COc1ccc(-c2ccc(C(=O)NCCN3CCOCC3)c3occc23)c(C)c1`, the inhibition is 1.54% (inactive). Regarding `CCc1nc2nc(C)c(NS(=O)(=O)c3ccc4c(c3)CCCC4)c(=O)n2[nH]1`, the inhibition is 12.2% (inactive). For the compound `Cc1ccccc1C(OCCN(C)C)C1CCCCC1` (centres undefined), the inhibition is 99.8% (active). On to `CC(=O)N1CCCc2cc(S(=O)(=O)N3CCCC(C(=O)N4CCN(c5cccc(Cl)c5)CC4)C3)ccc21` (centres undefined), for which the inhibition was 57.1% (active).

As to `COc1ccc(/C=N/NC(=O)C(C)N(c2ccc(OC)cc2)S(C)(=O)=O)cc1` (centres undefined), the inhibition is 3.35% (inactive). In the case of `COc1ccccc1CNS(=O)(=O)c1cc(C(=O)NCc2ccccn2)c(Cl)cc1Cl`, the inhibition is 5.67% (inactive). The figure for `CC1CN(S(=O)(=O)c2ccc(C(=O)NN3CCN(C)CC3)cc2)CC(C)O1` (centres undefined) is 9.23% (inactive). Turning to `CN(Cc1ccccc1F)c1cc2c(c3c1ccn3C)C1CCC2O1` (centres undefined), the inhibition was -40.5% (inactive). Turning to `Clc1cccc(Cl)c1Cn1nnc(-c2cccs2)n1`, the inhibition was -2.1% (inactive).

With `CN(Cc1ccccc1)C(=O)CSc1nc2ccccc2[nH]1`, the inhibition was -5.93% (inactive). In the case of `Cc1ccc(C(=O)NCC(c2cccs2)N(C)C)cc1S(=O)(=O)N1CCOCC1` (centres undefined), the inhibition was 50.7% (active).

For `C/C(=N\NC(=O)c1ccc2ccccc2c1)c1cccnc1`, the inhibition is -15.4% (inactive).

As to `O=C(CNS(=O)(=O)c1ccc2ccccc2c1)Nc1ccc(F)c(F)c1F`, the inhibition is -2.2% (inactive).

With `CCCCCCCCCCOC(=O)Cn1c(COc2cccc(OC)c2)[n+](C)c2ccccc21`, the inhibition was 58.2% (active). For the compound `Cc1ccccc1N(C(=O)CNC(=O)c1cccs1)C(C(=O)NC1CCCC1)c1ccncc1` (centres undefined), the inhibition is -4.08% (inactive). The figure for `Cc1ccc(C)c(S(=O)(=O)N2CCN(c3ncnc4sccc34)CC2)c1` is 34.7% (active); for `Cc1c(C(=O)OC(C)C)sc(NC(=O)c2cccnc2)c1C#N` it is -3.46% (inactive). The figure for `COc1cccc(/C=N/Nc2cc(C)nc(-c3ccccc3O)n2)c1O` is 37% (active). As to `O=S1(=O)CC(N2CCN(c3ccccn3)CC2)CN1Cc1ccc(F)cc1` (centres undefined), the inhibition is -1.35% (inactive). For the compound `CCOc1ccc(Nc2nc(Cc3nnc(SCC(=O)c4ccc(C)cc4)o3)cs2)cc1`, the inhibition is 13% (active). As to `O=C(Nc1ccc(F)cc1)C1CCN(C(=O)c2ccc([N+](=O)[O-])cc2)CC1`, the inhibition was -0.31% (inactive). The figure for `Cc1ccc(CN2CCN(Cc3ccc4ncccc4c3)CC2CCO)cc1` (centres undefined) is 5.31% (inactive). As to `COc1cccc(NC(=O)CN(C)C(=O)c2cc(Cl)nc3ccccc23)c1`, the inhibition is -8.88% (inactive). With `C[n+]1cccc(C(=O)O)c1`, the inhibition was -30.2% (inactive). The figure for `CCC(C)N1C(=O)S/C(=C/c2ccc(Sc3nc4ccccc4[nH]3)o2)C1=O` (centres undefined) is 32.9% (active); for `Cc1ccccc1NC(=O)COc1cccc2c1CCNC2=O` it is -7.58% (inactive).

As for `O=C(COc1ccc(Cl)cc1)NC(=S)Nc1ccccc1N1CCOCC1`, the inhibition was 1.11% (inactive). On to `CC(C)C(NC(=O)c1c(F)cccc1F)C(=O)NNC(=O)c1ccccc1` (centres undefined), for which the inhibition is 7.65% (inactive).

For the compound `COc1ccc(OC)c(-c2c(=O)n(OCc3ccccc3Br)c3ccccc3[n+]2[O-])c1`, the inhibition is -8.89% (inactive). With `Cc1sc2ccccc2c1CNC[C@H]1O[C@@H](n2ccc(=O)[nH]c2=O)[C@H](O)[C@@H]1O` the figure was -6.07% (inactive); with `CN(C)CCOC(=O)C(c1ccccc1)C1(O)CCCC1` (centres undefined), 99.4% (active). With `COC(=O)CCCCC1=CCC2C(=O)C=C(O)C2C1` (centres undefined), the inhibition was 4.53% (inactive).
